In PubChem BioAssay (EPA / NIEHS):
Active and inactive are the calls of the source. How the source made its calls: active means hit-call score of the fitted dose curve at least 0.9, where 1 is the maximum; inactive means score below 0.9.

Experiments:
Settings in all cases: mRNA level, 48 h; actives raise or lower the signal
[1] = read-out: growth arrest and DNA damage 45 (GADD45A), GADD45A (gene 1647); assay: LTEA_HepaRG_GADD45A: Life Technologies and Expression Analysis (LTEA) Assay for growth arrest and DNA damage 45 (GADD45A) using HepaRG (AID 2283458)
Procedure, shortened: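 Differentiated HepaRG cells exposed 48 h in serum-free induction medium to 8 concentrations, top 100 uM in half-log steps, 0.5% DMSO. GADD45A mRNA quantified by qRT-PCR, normalized to ACTB, GAPDH and POLR2A; bidirectional fit versus DMSO.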

[2] = read-out: Forkhead box O3 (FOXO3), FOXO3 (gene 2309); assay: LTEA_HepaRG_FOXO3: Life Technologies and Expression Analysis (LTEA) Assay for Forkhead box O3 (FOXO3) using HepaRG (AID 2283459)
Procedure, shortened: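 Differentiated human HepaRG cells in serum-free induction medium were exposed in duplicate for 48 h to eight half-log concentrations up to 100 uM in 0.5% DMSO. FOXO3 mRNA was quantified by qRT-PCR, normalized to ACTB, GAPDH and POLR2A, with bidirectional fitting versus DMSO.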

[3] = read-out: ABC Transporter (ABCB1), ABCB1 (gene 5243); assay: LTEA_HepaRG_ABCB1: Life Technologies and Expression Analysis (LTEA) Assay for ABC Transporter (ABCB1) using HepaRG (AID 2283460)
Procedure, shortened: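 Differentiated human HepaRG cells, plated 48 h then switched to serum-free induction medium, were exposed in duplicate to eight half-log concentrations up to 100 uM in 0.5% DMSO for 48 h. ABCB1 mRNA was measured by TaqMan qRT-PCR, normalized to ACTB/GAPDH/POLR2A.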

[4] = read-out: growth arrest and DNA damage 45 (GADD45B), GADD45B (gene 4616); assay: LTEA_HepaRG_GADD45B: Life Technologies and Expression Analysis (LTEA) Assay for growth arrest and DNA damage 45 (GADD45B) using HepaRG (AID 2283461)
Procedure, shortened: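 Values are bidirectional concentration-response fits against 0.5% DMSO controls. Underlying data: qRT-PCR mRNA levels in human HepaRG liver cells treated 48 h in serum-free induction medium, eight concentrations topping at 100 uM.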

[5] = read-out: ABC Transporter (ABCC3), ABCC3 (gene 8714); assay: LTEA_HepaRG_ABCC3: Life Technologies and Expression Analysis (LTEA) Assay for ABC Transporter (ABCC3) using HepaRG (AID 2283462)
Procedure, shortened: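 Differentiated HepaRG liver cells receive test chemicals at eight concentrations (max 100 uM) for 48 h. Expression of ABCC3 is quantified by qRT-PCR against ACTB, GAPDH and POLR2A, and activity is fitted in both directions against the DMSO control.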

[6] = read-out: ABC Transporter (ABCB11), ABCB11 (gene 8647); assay: LTEA_HepaRG_ABCB11: Life Technologies and Expression Analysis (LTEA) Assay for ABC Transporter (ABCB11) using HepaRG (AID 2283463)
Procedure, shortened: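 Differentiated human HepaRG cells were exposed for 48 h in serum-free induction medium to eight half-log concentrations up to 100 uM in 0.5% DMSO. ABCB11 mRNA was quantified by qRT-PCR, normalized to ACTB, GAPDH and POLR2A, and fitted bidirectionally versus DMSO.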

[7] = read-out: ABC Transporter (ABCC2), ABCC2 (gene 1244); assay: LTEA_HepaRG_ABCC2: Life Technologies and Expression Analysis (LTEA) Assay for ABC Transporter (ABCC2) using HepaRG (AID 2283464)
Procedure, shortened: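 Gene expression of ABCC2 was determined by qRT-PCR in HepaRG cells exposed 48 h to chemicals (highest 100 uM, half-log dilutions). Activity was fitted in both directions relative to 0.5% DMSO vehicle.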

[8] = read-out: Broad substrate specificity ATP-binding cassette transporter ABCG2 (Homo sapiens) (UniProt Q9UNQ0); assay: LTEA_HepaRG_ABCG2: Life Technologies and Expression Analysis (LTEA) Assay for ABC Transporter (ABCG2) using HepaRG (AID 2283465)
Procedure, shortened: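 Differentiated HepaRG cells in serum-free induction medium were exposed for 48 h, in duplicate, to eight half-log concentrations up to 100 uM in 0.5% DMSO. ABCG2 mRNA was measured by TaqMan qRT-PCR, normalized to ACTB, GAPDH and POLR2A, and fitted bidirectionally versus DMSO.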

[9] = read-out: Peroxisomal acyl-coenzyme A oxidase 1 (ACOX1) gene, ACOX1 (gene 51); assay: LTEA_HepaRG_ACOX1: Life Technologies and Expression Analysis (LTEA) Assay for Peroxisomal acyl-coenzyme A oxidase 1 (ACOX1) gene using HepaRG (AID 2283467)
Procedure, shortened: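 Differentiated human HepaRG cells were exposed in duplicate for 48 h in serum-free induction medium to eight half-log concentrations up to 100 uM in 0.5% DMSO. ACOX1 mRNA was then quantified by TaqMan qRT-PCR, normalized to ACTB, GAPDH and POLR2A.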

[10] = read-out: Alkaline Phosphatase, Placental (ALPP) gene, ALPP (gene 250); assay: LTEA_HepaRG_ALPP: Life Technologies and Expression Analysis (LTEA) Assay for Alkaline Phosphatase, Placental (ALPP) gene using HepaRG (AID 2283468)
Procedure, shortened: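 Expression of ALPP was quantified by qRT-PCR against three housekeeping genes in human HepaRG cultures treated for 48 h with an eight-point concentration series up to 100 uM. Activity in either direction was fitted relative to 0.5% DMSO.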

[11] = read-out: Bcl-2 (BAD) gene, BAD (gene 572); assay: LTEA_HepaRG_BAD: Life Technologies and Expression Analysis (LTEA) Assay for Bcl-2 (BAD) gene using HepaRG (AID 2283469)
Procedure, shortened: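 Differentiated human HepaRG cells in serum-free induction medium were exposed in duplicate for 48 h to eight concentrations (top 100 uM, half-log steps, 0.5% DMSO). BAD mRNA was quantified by qRT-PCR normalised to ACTB, GAPDH and POLR2A, with bidirectional fitting versus DMSO.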

[12] = read-out: adenosine kinase (ADK) gene, ADK (gene 132); assay: LTEA_HepaRG_ADK: Life Technologies and Expression Analysis (LTEA) Assay for adenosine kinase (ADK) gene using HepaRG (AID 2283471)
Procedure, shortened: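 HepaRG (human liver), 48 h chemical exposure, 8-pt half-log series, top 100 uM, 0.5% DMSO vehicle. Readout: ADK mRNA by qRT-PCR vs housekeeping genes; bidirectional curve fit relative to DMSO baseline.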

[13] = read-out: Alpha-fetoprotein (AFP) gene, AFP (gene 174); assay: LTEA_HepaRG_AFP: Life Technologies and Expression Analysis (LTEA) Assay for Alpha-fetoprotein (AFP) gene using HepaRG (AID 2283472)
Procedure, shortened: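 Differentiated human HepaRG cells exposed 48 h in serum-free induction medium, 8-point half-log series from 100 uM in 0.5% DMSO, duplicate. AFP mRNA by qRT-PCR, normalized to ACTB, GAPDH, POLR2A; bidirectional fit vs DMSO.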

BCL2L11 (gene 10018) = assay: LTEA_HepaRG_BCL2L11: Life Technologies and Expression Analysis (LTEA) Assay for Bcl-2 (BCL2L11) gene using HepaRG (AID 2283473)
Procedure, shortened: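 Cells were plated, cultured 48 h, switched to serum-free induction medium, then dosed in duplicate for 48 h at eight half-log concentrations up to 100 uM. Lysates underwent RNA isolation and TaqMan qRT-PCR; gain or loss versus DMSO was fitted.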

[14] = read-out: Apolipoprotein A-V (APOA5) gene, APOA5 (gene 116519); assay: LTEA_HepaRG_APOA5: Life Technologies and Expression Analysis (LTEA) Assay for Apolipoprotein A-V (APOA5) gene using HepaRG (AID 2283474)
Procedure, shortened: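 Human liver HepaRG cells are treated 48 h with test chemicals (100 uM top, half-log dilutions, 0.5% DMSO). APOA5 mRNA induction or loss is measured by qRT-PCR relative to vehicle.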

[15] = read-out: Bcl-2 (BID) gene, BID (gene 637); assay: LTEA_HepaRG_BID: Life Technologies and Expression Analysis (LTEA) Assay for Bcl-2 (BID) gene using HepaRG (AID 2283476)
Procedure, shortened: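 Gene expression by qRT-PCR in HepaRG cells after 48 h exposure, duplicate wells, eight half-log concentrations topping at 100 uM in 0.5% DMSO. Normalized to ACTB, GAPDH, POLR2A; bidirectional fitting relative to DMSO.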

Caspase-3 (Homo sapiens) = Caspase-3 (Homo sapiens) (UniProt P42574); assay: LTEA_HepaRG_CASP3: Life Technologies and Expression Analysis (LTEA) Assay for cysteine-aspartic acid protease (CASP3) using HepaRG (AID 2283477)
Procedure, shortened: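 In HepaRG liver cells dosed for 48 h at up to 100 uM (eight-point, duplicate), CASP3 expression changes are scored by qRT-PCR. Activity is fitted in both directions with 0.5% DMSO as baseline.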

[16] = read-out: Apoptosis regulator Bcl-2 (Homo sapiens) (UniProt P10415); assay: LTEA_HepaRG_BCL2: Life Technologies and Expression Analysis (LTEA) Assay for Bcl-2 gene using HepaRG (AID 2283475)
Procedure, shortened: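 Differentiated human HepaRG cells in serum-free induction medium exposed 48 h, in duplicate, to 8-point half-log series from 100 uM in 0.5% DMSO. BCL2 mRNA by qRT-PCR (TaqMan/Fluidigm), normalized to ACTB, GAPDH, POLR2A; bidirectional fit against DMSO.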

[17] = read-out: ATP-citrate lyase (ACLY), ACLY (gene 47); assay: LTEA_HepaRG_ACLY: Life Technologies and Expression Analysis (LTEA) Assay for ATP-citrate lyase (ACLY) using HepaRG (AID 2283466)
Procedure, shortened: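 Differentiated human HepaRG cells in serum-free induction medium exposed 48 h, in duplicate, to eight half-log concentrations from 100 uM top in 0.5% DMSO; ACLY mRNA measured by qRT-PCR, normalized to ACTB, GAPDH, POLR2A, fitted bidirectionally versus DMSO.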

[18] = read-out: Bcl-2 (BAX) gene, BAX (gene 581); assay: LTEA_HepaRG_BAX: Life Technologies and Expression Analysis (LTEA) Assay for Bcl-2 (BAX) gene using HepaRG (AID 2283470)
Procedure, shortened: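 Differentiated HepaRG cells exposed 48 h in serum-free induction medium, eight half-log concentrations from 100 uM, in duplicate, 0.5% DMSO vehicle. BAX mRNA by TaqMan qRT-PCR, normalised to ACTB, GAPDH and POLR2A.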

Measured: AC50

Sequence of Apoptosis regulator Bcl-2 (Homo sapiens) (P10415 whole entry, looked up): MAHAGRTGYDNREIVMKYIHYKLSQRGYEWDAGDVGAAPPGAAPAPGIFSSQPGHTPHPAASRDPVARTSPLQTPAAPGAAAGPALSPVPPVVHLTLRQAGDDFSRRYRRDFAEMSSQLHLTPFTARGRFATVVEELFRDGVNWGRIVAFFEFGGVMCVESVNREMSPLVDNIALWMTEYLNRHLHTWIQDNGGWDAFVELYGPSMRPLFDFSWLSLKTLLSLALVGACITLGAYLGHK
Sequence of Caspase-3 (Homo sapiens) (P42574 whole entry, looked up): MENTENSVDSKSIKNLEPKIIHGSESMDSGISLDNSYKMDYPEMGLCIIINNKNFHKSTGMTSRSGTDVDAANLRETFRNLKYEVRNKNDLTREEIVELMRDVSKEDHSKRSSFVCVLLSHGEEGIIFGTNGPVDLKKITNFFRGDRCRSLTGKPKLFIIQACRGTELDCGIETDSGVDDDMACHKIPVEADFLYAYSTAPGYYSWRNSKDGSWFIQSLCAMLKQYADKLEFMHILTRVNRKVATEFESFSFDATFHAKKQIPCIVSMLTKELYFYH
Sequence of Broad substrate specificity ATP-binding cassette transporter ABCG2 (Homo sapiens) (Q9UNQ0 whole entry, looked up): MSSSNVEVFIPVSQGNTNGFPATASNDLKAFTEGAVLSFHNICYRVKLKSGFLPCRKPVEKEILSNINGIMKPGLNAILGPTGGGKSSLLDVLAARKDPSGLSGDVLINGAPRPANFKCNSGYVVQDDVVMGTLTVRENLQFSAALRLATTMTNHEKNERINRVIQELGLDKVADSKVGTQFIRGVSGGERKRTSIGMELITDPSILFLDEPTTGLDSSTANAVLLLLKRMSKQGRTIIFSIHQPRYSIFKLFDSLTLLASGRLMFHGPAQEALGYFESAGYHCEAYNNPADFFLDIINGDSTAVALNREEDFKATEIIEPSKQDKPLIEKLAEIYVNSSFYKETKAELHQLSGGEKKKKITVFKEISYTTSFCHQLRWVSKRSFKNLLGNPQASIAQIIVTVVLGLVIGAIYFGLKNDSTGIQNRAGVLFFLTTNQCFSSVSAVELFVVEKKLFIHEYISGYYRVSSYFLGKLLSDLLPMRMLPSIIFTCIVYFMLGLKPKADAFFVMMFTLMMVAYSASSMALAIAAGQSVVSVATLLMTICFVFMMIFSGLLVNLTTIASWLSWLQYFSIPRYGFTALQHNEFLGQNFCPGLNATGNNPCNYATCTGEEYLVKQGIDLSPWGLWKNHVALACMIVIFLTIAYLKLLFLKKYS

COC(=O)[C@H]1[C@H]2C[C@@H]3c4[nH]c5cc(OC)ccc5c4CCN3C[C@H]2C[C@@H](OC(=O)c2cc(OC)c(OC)c(OC)c2)[C@@H]1OC
active: [3] 9.75 µM | [5] 49.8 µM | [6] 31.4 µM | [7] 67.4 µM | [9] 42.2 µM | [10] 25.9 µM | [13] 60.8 µM | [14] 55.6 µM
not listed: [16] | [17] | [18]
inactive: all other assays above

O=C1O[C@H]([C@H](O)CO)C(O)=C1O
not listed: [14] | [17] | [18]
inactive: all other assays above

CCCCc1nc2cccnc2n1Cc1ccc(-c2ccccc2-c2nnn[nH]2)cc1
active: [3] 50 µM | [6] 89.8 µM | [7] 50 µM | [8] 27.1 µM | [13] 33.2 µM
not listed: [10] | [14] | [18]
inactive: all other assays above

C/C=C/C=C/C(=O)O
active: [1] 0.246 µM | BCL2L11 (gene 10018) 0.00162 µM
not listed: [10] | [18]
inactive: all other assays above

CC(=O)[C@@]1(O)CC[C@H]2[C@@H]3CCC4=CC(=O)CC[C@]4(C)[C@H]3CC[C@@]21C
active: [17] 39.6 µM | [13] 50 µM
not listed: [10] | [16] | [18]
inactive: all other assays above

CC(C)NCC(O)c1ccc(O)c(O)c1 (stereo not drawn)
active: [6] 0.147 µM | [7] 0.128 µM | [8] 0.156 µM | [17] 0.182 µM | [9] 0.224 µM | [13] 0.261 µM
not listed: [2] | [10] | [14] | [15] | [16]
inactive: all other assays above

CCCCOC(=O)CCCCC(=O)OCCCC
not listed: [10] | [14] | [18]
inactive: all other assays above

c1ccc2occc2c1
not listed: [10] | [16] | [18]
inactive: all other assays above

Cc1cn([C@H]2C=C[C@@H](CO)O2)c(=O)[nH]c1=O
not listed: [10] | BCL2L11 (gene 10018) | [18]
inactive: all other assays above

O=C(O)CC(O)(CC(=O)O)C(=O)O
not listed: [7] | [14] | [18]
inactive: all other assays above

CO[C@@H]1COCC[C@@H]1N[C@@H]1CC[C@@](C(=O)N2CCc3ncc(C(F)(F)F)cc3C2)(C(C)C)C1
not listed: [10] | [14] | [16]
inactive: all other assays above

CC(C)c1cccc(C(C)C)c1
not listed: [6] | [10] | [18]
inactive: all other assays above

Oc1ccccc1O
not listed: [10] | [16] | [18]
inactive: all other assays above

CC(COCC(C)OC(=O)c1ccccc1)OC(=O)c1ccccc1 (stereo not drawn)
not listed: [9] | [14] | [16] | [18]
inactive: all other assays above

O=[Si]=O
not listed: [10] | [16] | [18]
inactive: all other assays above
